Bioassay records (PubChem BioAssay)
This is one part of a sample in which hits are shown more often than they occur.
mHTT CaM bind: mHTT-calmodulin interaction abrogation | P42858 | AlphaScreen His-mHTT/GST-CaM binding, luminescence | inhibition, % at 15 µM | actives 3.6% (n = 190,000) | AID 1671202;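 note: 0% = both proteins with DMSO and 100% = one protein alone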
Pf apPOL inh: Pf-apPOL DNA polymerase inhibition. actives 0.25% (n = 210,000). Recombinant Pf-apPOL, molecular beacon fluorescence, 1.5 h. inhibition, % at 10 µM. AID 1794808
* = called active by the depositor; nt = no result shown. Cut-off read from the data, not from the text of the source: active = inhibition above about 50%; inactive = the rest.

SMILES | mHTT CaM bind | Pf apPOL inh
COc1ccc(NC(=O)Nc2nnc(CC3=CCCCC3)s2)cc1 | -6 | -8
O=C(O)CC(NCc1ccc(Cl)c([N+](=O)[O-])c1)c1cccs1 (stereo unspecified) | -6 | 34
CCCCC1C(=O)N(c2ccccc2)N(c2ccccc2)C1=O | nt | 5
N#CCc1nn(-c2ccccc2)c(N=Cc2cc(Cl)cc(Cl)c2O)c1C#N | nt | -24
Oc1ccccc1C=Nc1ccc(O)c(-c2nc3ccccc3s2)c1 | 32 | 1
COc1cc(C2C(C#N)=C(N)N(c3ccc(C)cc3)C3=C2C(=O)CCC3)cc(OC)c1OC (stereo unspecified) | 14 | 32
Cc1nc(C)c(C(=O)N2CCN(c3nc4ccc(S(C)(=O)=O)cc4s3)CC2)s1 | -9 | -6
CC(NC(=O)C1CCN(c2cc(N3CCCC3)ncn2)CC1)c1ccccc1 (stereo unspecified) | 10 | -1
Cc1nc2c(ccc3nc(NC(=O)c4ccc5c(c4)OCCO5)sc32)s1 | 69* | 1
CC(NC(=O)C12CC3CC(CC(C3)C1)C2)C(=O)NNC(=O)c1ccncc1 (stereo unspecified) | 1 | -5
O=[N+]([O-])c1ccc(OCCOc2cccc3cccnc23)cc1 | 2 | 0
CCN1c2ccc(C)cc2C(=O)NC12CCN(C(=O)c1ccc3c(c1)OCO3)CC2 | -1 | 1
COc1ccc(-c2ccc(C(=O)N3CCc4ccccc4C3)s2)c(OC)c1OC | 83* | -5
CC(=O)C(C#N)=C1N=C(C)CS1 | nt | 2
CCOc1ncccc1CNC(=O)C1CCC1 | -6 | -1
O=[N+]([O-])c1ccc(-c2csc(=Nc3ccccc3)n2CCO)cc1 | 32 | 1
O=C(NCCCN1CCN(c2cccc(Cl)c2)CC1)C1(n2cccc2)CCCCC1 | 98* | -13
Clc1cccc(N2CCN(c3ncnc4c3nc3n4CCCC3)CC2)c1 | 50 | 0
O=C(Nc1ccc(F)cc1F)C1CCc2sc(C(=O)N3CCCC3)cc2C1 (stereo unspecified) | 14 | 0
O=C(COc1ccc(Cl)cc1)NCCSc1c[nH]c2ccccc12 | 17 | -6
O=C(c1ccccc1Cl)N1CCN(c2nc(CN3CCCC3)cs2)CC1 | 10 | 3
Cc1ccc(C)c(-c2csc(=Nc3ccccc3)n2CCCO)c1 | 100* | -3
COc1cccc(CCNC2CC(=O)N(c3ccc(NC(C)=O)cc3)C2=O)c1 (stereo unspecified) | 4 | -6
O=C(Nc1cccc(Cl)c1)O[C@H]1CCC12CCCCC2 | -108 | -1
COc1cccc(C2CC(=O)Nc3n[nH]c(-c4ccc(Cl)cc4)c32)c1 (stereo unspecified) | 34 | 3
SMILES | mHTT CaM bind | Pf apPOL inh
COCCNC(=O)/C=C1\Sc2ccccc2N(Cc2ccc(F)cc2)C1=O | 6 | -4
COc1cc(/C=C(\C#N)c2nc3ccccc3[nH]2)c(Br)cc1O | 42 | -6
COc1cc(C2=NOC(C(=O)Nc3ccc4c(c3)OCO4)C2)cc(OC)c1OC (stereo unspecified) | 60* | -5
CCOC(=O)C(C)Oc1ccc2c(c1)OC(=Cc1ccc(Br)cc1)C2=O (stereo unspecified) | -3 | 1
CCC(=O)NCc1csc(C2CCN(C(=O)C3CCCC3)CC2)n1 | -4 | -6
NS(=O)(=O)c1ccc2c(c1)C1C=CCC1C(c1ccc([N+](=O)[O-])cc1)N2 (stereo unspecified) | 92* | 4
O=C1C(Nc2cccc(I)c2)=C(N2CCOCC2)C(=O)c2ccccc21 | 86* | 20
COc1cccc2ccc(/C=C/c3cccc([N+](=O)[O-])c3)nc12 | 12 | -8
c1ccc(-c2nc(SCC3COc4ccccc4O3)oc2-c2ccccc2)cc1 (stereo unspecified) | -13 | nt
CCOC(=O)c1ccc(-c2ccccc2O)cc1 | -3 | 1
CCN1C(=O)Cc2cc(C(=O)N3CCN(c4ccccc4C)CC3)ccc21 | 68* | 1
COc1ccccc1NC(NC(=O)c1cccc([N+](=O)[O-])c1)C(Cl)(Cl)Cl (stereo unspecified) | 47 | 1
CN(CC(=O)NCc1ccc(Cl)cc1)S(=O)(=O)c1ccc2[nH]c3c(c2c1)CCCC3 | 58* | -3
COc1ccc(C2=C/C(=C\c3ccc(OC)c(OC)c3)C(=O)O2)c(OC)c1 | -1 | -8
CCC(CC)C(=O)NC1CCN(c2nc3c(s2)c(C)nn3-c2ccc(F)cc2)CC1 | 0 | -5
CC1=NN(c2ccccc2)C(=O)/C1=C/c1ccccc1 | 17 | -5
Cc1ccc(S(=O)(=O)N(CC(=O)NC(C)C)c2ccc(C)c(Cl)c2)cc1 | 6 | 0
Cc1nn2c(NCc3ccccn3)c3c(nc2c1-c1ccccc1)CCCC3 | 63* | 1
Cn1nc(C(=O)NCc2ccc(F)cc2)c2c1CCN(C(=O)C1CC1)C2 | 29 | -8
COc1ccc(C(=O)NC(Nc2ccc(C)cc2C)C(Cl)(Cl)Cl)cc1 (stereo unspecified) | 8 | 3
COc1cc(OC)c(CNc2ccc3c(c2)CCC3)cc1Br | 85* | 1
CCC(Oc1ccccc1)C(=O)Nc1ccc(F)cc1 (stereo unspecified) | -20 | 1
O=C(Nc1cccc(N2CCCN(Cc3ccc(F)cc3)C2=O)c1)C1CCC1 | 6 | 1
CC(=O)N1CCCC2(CC(c3cccnc3)=CO2)C1 (stereo unspecified) | -10 | -5
COc1ccc(OC)c(/C=C2\N=C(c3ccc(Cl)c([N+](=O)[O-])c3)OC2=O)c1 | 68* | -3
SMILES | mHTT CaM bind | Pf apPOL inh
Cc1ccc(-c2ccc(CN3C(CC(C)C)C(=O)N(Cc4cn(CCC5OCCO5)nn4)CCS3(=O)=O)cc2)cc1 (stereo unspecified) | 23 | -13
Cc1noc(-c2nn(C)c3c2CN(C(=O)C2CCCO2)CC3)n1 (stereo unspecified) | -4 | -2
O=[N+]([O-])c1ccc(S(=O)(=O)CC(Cl)CS(=O)(=O)Cc2ccccc2)cc1 (stereo unspecified) | 100* | 5
COc1ccc(C2CC(c3ccc(F)cc3)=NN2C(=O)CN2CCC(C)CC2)cc1 (stereo unspecified) | 24 | -3
O=C(NCc1ccccc1)Nc1cccc(-c2ccc(N3CCCC3)nn2)c1 | 85* | -52
O=C1CC(c2cccs2)CC2=C1C(c1ccc(F)cc1)Nc1ccccc1N2 (stereo unspecified) | 18 | -19
Cc1ccccc1NC(=O)C1CC(=O)N(CCc2c[nH]c3ccc(F)cc23)C1 (stereo unspecified) | 9 | 2
COc1ccc(N/C(C)=C/C(=O)c2ccccc2)c(OC)c1 | 51* | -1
O=C(Cn1[nH]c2c(cnc3ccc(Cl)cc32)c1=O)Nc1ccc(F)cc1F | 66* | -3
Nn1cnn2c(SCC(=O)Nc3ccc(S(N)(=O)=O)cc3)nnc12 | 20 | 0
COc1ccc(C2CC(=O)C3=C(C2)Nc2ncnn2C3c2cccc(OC)c2)cc1 (stereo unspecified) | 1 | -3
CCOc1ccc(N=c2scc(-c3ccc(Br)cc3)n2CCO)cc1 | 19 | -4
CCOC(=O)CNC(=O)N1CCC2(CC1)Nc1ccccc1-n1cccc12 | 56* | -6
CCOc1ccccc1NC(=O)N1CC(C)C(c2nc(-c3cccnc3)no2)C1 (stereo unspecified) | -1 | -9
COc1cccc(/C=c2\sc3nc(-c4ccc(Cl)cc4)nn3c2=O)c1OC | 2 | 4
COCC(=O)NC(c1ccccc1)c1cc(Cl)c2cccnc2c1O (stereo unspecified) | 100* | -10
O=C(Cn1c2c(c3ccccc31)CCC2)Nc1cc(F)ccc1F | 76* | -2
CN1CCN(C(=O)CN2C(=O)S/C(=C\c3ccc(Br)cc3)C2=O)CC1 | 0 | -2
CCn1c(N2CCC(C(=O)Nc3cc(OC)c(OC)c(OC)c3)CC2)cc(=O)n(C)c1=O | 62* | 2
Cc1ccccc1/C=C1\C(=O)Nc2ccc(Cl)cc21 | 85* | -5
COc1ccc(-c2onc(C)c2C(=O)N2CCC(Cc3ccccc3)CC2)cc1 | 99* | 0
